Over roughly 2,900 compounds, “IRF Lucia reporter activity, fold change vs agonist alone” has its median near 0.9; the highest 2% begin near 2.8. The full list was thinned out, with the highest values kept by preference.
Assays:
RAW-Dual [1] = assay: IRF Lucia reporter activity, fold change vs agonist alone; higher = enhanced IRF activity; settings: library stock concentration (final ~1000-fold dilution): 10 mM, agonist: MPLA (TLR4) […]
Outline: (§1)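 Cytotoxic wells were those whose IncuCyte confluency was below 70% of agonist controls in both mask sets. The cells were RAW-Dual macrophages at 50,000 cells/well in DMEM on 384-well plates, dosed with 50 nL of library stock by pin tool, stimulated with a PRR agonist 1 h later, and kept at 37 °C, 5% CO2 for 20 hours. IRF and NF-κB reporter activity, as fold change over agonist-alone wells, came from supernatant read by QuantiLuc luminescence and QuantiBlue absorbance, respectively.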

RAW-Dual [2] = assay: IRF Lucia reporter activity, fold change vs agonist alone; cytotoxicity flag (confluency mask): not cytotoxic; higher = enhanced IRF activity; settings: library stock concentration (final ~1000-fold dilution): 10 mM
Outline: as §1

RAW-Dual [3] = assay: IRF Lucia reporter activity, fold change vs agonist alone; cytotoxicity flag (confluency mask): cytotoxic (confluency <70% of control); higher = enhanced IRF activity; settings: library stock concentration (final ~1000-fold dilution): 10 mM
Outline: as §1

[4] = cytotoxicity flag (confluency mask): not cytotoxic
[5] = agonist: 3'3'-cGAMP (STING) 10 ug/mL

## CCC(C)C(NC(=O)C(C(C)CC)N(C)C(C)=O)C(=O)NC(=O)C(NC(CC(C)C)C(=O)C1(C)CO1)C(C)O (stereo not drawn)
RAW-Dual [1]; [4]
  IRF Lucia reporter activity: 2.09
RAW-Dual [2]; [5]
  IRF Lucia reporter activity: 1.55
RAW-Dual [2]; agonist: LPS (TLR4) 0.1 ug/mL
  IRF Lucia reporter activity: 4.46

## COc1cc2c(cc1OC)C(Cc1ccc(O)c(Oc3cc4c(cc3OC)CCN(C)C4Cc3ccc(O)cc3)c1)N(C)CC2.[O-][Cl+3]([O-])([O-])O (stereo not drawn)
RAW-Dual [2]; [5]
  IRF Lucia reporter activity: 0.0548
RAW-Dual [2]; agonist: LPS (TLR4) 0.1 ug/mL
  IRF Lucia reporter activity: 0.74

## Cc1sc2c(c1C)C(c1ccc(Cl)cc1)=NC(CC(=O)OC(C)(C)C)c1nnc(C)n1-2 (stereo not drawn)
RAW-Dual [1]; cytotoxicity flag (confluency mask): cytotoxic (confluency <70% of control)
  IRF Lucia reporter activity: 0.122
RAW-Dual [3]; [5]
  IRF Lucia reporter activity: 0.193
RAW-Dual [3]; agonist: LPS (TLR4) 0.1 ug/mL
  IRF Lucia reporter activity: 0.185

## CC(C)c1ccc2c(c1O)CCC1C3=C(CCC21C)C(=O)OC3 (stereo not drawn)
RAW-Dual [2]; [5]
  IRF Lucia reporter activity: 0.917
RAW-Dual [2]; agonist: LPS (TLR4) 0.1 ug/mL
  IRF Lucia reporter activity: 1.25

## CCC12C=CCN3CCC4(c5ccc(OC)cc5N(C)C4C(O)(C(=O)OC)C1OC(C)=O)C32 (stereo not drawn)
RAW-Dual [1]; [4]
  IRF Lucia reporter activity: 1.06
RAW-Dual [2]; [5]
  IRF Lucia reporter activity: 0.891
RAW-Dual [2]; agonist: LPS (TLR4) 0.1 ug/mL
  IRF Lucia reporter activity: 1.25

Source: the supplement of paper PMC10037445
